Data published in PubChem BioAssay.
Activity calls are given as the source filed them. Unless noted, no rule for the calls is given here.

Experiments:
[1] = system: Wnt5a (protein binding on small-molecule microarray); test: Wnt5a binders on small-molecule microarray, primary screen, biophysical, 635/667 nm fluorescence (AID 1142); conditions: 635 nm fluorescence, higher = more signal;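 also: fluorescence read at 667 nm with signal to noise per printed feature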
[2] = cell viability in Huh7 cells, primary screen, cytotoxicity control for HCV replication inhibitor project, CellTiter-Glo luminescence, basal, 48 h (AID 1143); conditions: Huh7 HCV replicon, higher = more signal, called active from +8 up or from −8 down;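 also: Huh7 hepatoma cells carrying a hepatitis C replication reporter with no stimulus; test concentration not given here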
[3] = P. aeruginosa biofilm formation inhibitors, primary screen, PAO1 strain, BacTiter-Glo luminescence, LB-PBS (AID 1144); conditions: 12 h, higher = more signal
[4] = CREB reporter modulators without forskolin, primary screen, cell-based, PC12, CRE-LacZ reporter, unstimulated (AID 1145); conditions: no forskolin, luminescence, 4.5 h, higher = more signal, called active from +8 up or from −8 down
[5] = CREB reporter modulators under forskolin, primary screen, cell-based, PC12, CRE-LacZ reporter, forskolin-stimulated (AID 1146); conditions: luminescence, 4.5 h, higher = more signal, called active from +8 up or from −8 down;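 also: PC12 cells with 6xCRE LacZ reporter stimulated by forskolin 10 µM; beta-galactosidase reporter signal reflecting CREB driven transcription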
[6] = target: Streptavidin (Streptomyces avidinii) (UniProt P22629); test: streptavidin binders on small-molecule microarray, primary screen, artefact control for SMM compound annotation, biophysical, 635/667 nm fluorescence (AID 1147); conditions: streptavidin binding, higher = more signal;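 also: signal reflects streptavidin binding to arrayed compounds as a control protein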
[7] = small-molecule binders of probe aInhba, primary screen, biochemical, small-molecule microarray, 635/667 nm fluorescence (AID 1148); conditions: higher = more signal;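 also: score merges 667nm spot fluorescence with signal-to-noise for antibody binding to printed compounds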
Torsin-1A (Homo sapiens) [8] = target: Torsin-1A (Homo sapiens) (UniProt O14656); test: torsin A binders from cell lysate, primary screen, small-molecule microarray, wild-type, 635/667 nm (AID 1149); conditions: COS7 hTOR1A-WT lysate, 635 nm fluorescence, higher = more signal
Torsin-1A (Homo sapiens) [9] = target: Torsin-1A (Homo sapiens) (UniProt O14656); test: small-molecule binders of mutant TOR1A in lysate, primary screen, cell lysate, small-molecule microarray, COS7 lysate, 635/667 nm fluorescence (AID 1150); conditions: COS7 hTOR1A mutant lysate, 635 nm fluorescence, higher = more signal;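 also: score pools 667 nm emission and signal to noise measuring lysate protein binding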
[10] = system: Sonic hedgehog protein (Shh); test: small-molecule binders of Shh protein, primary screen, biochemical, small-molecule microarray, 635/667 nm fluorescence (AID 1151); conditions: small-molecule microarray binding, 635 nm fluorescence; higher = more signal;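 also: Shh protein binding to compounds spotted on small-molecule microarray slides; score combines spot fluorescence intensity with signal-to-noise across triplicate slides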
[11] = E. coli DRC41 culture turbidity changes, primary screen, E. coli filamentation inducer project, strain DRC41, OD650, 48 h (AID 1152);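 also: E. coli MC1000 strain DRC41 lacking acrAB efflux pump and sulA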; conditions: E. coli DRC41 (acrAB sulA), higher = more signal, called active from +8 up or from −8 down
[12] = small-molecule binders of probe aLefty1, primary screen, biochemical, small-molecule microarray, 635/667 nm fluorescence (AID 1153); conditions: higher = more signal;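 also: score merges spot fluorescence with signal-to-noise ratio from the scanned slide images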
[13] = PSAC antagonists in infected red cells, primary screen, cell-based, P. falciparum Indochina, OD700, 1 h (AID 1154); conditions: P. falciparum Indochina infected RBC osmotic lysis, higher = more signal, called active from +8 up or from −8 down
[14] = PSAC antagonists in infected red cells, primary screen, cell-based, P. falciparum Indochina, OD700, 2 h (AID 1155);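 also: lysis reports solute entry through the parasite surface anion channel PSAC; channel blockers reduce lysis of infected cells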; conditions: P. falciparum Indochina infected erythrocytes, osmotic lysis OD700; higher = more signal, called active from +8 up or from −8 down
[15] = osmotic lysis modulators in infected erythrocytes, primary screen, PSAC antagonist project, cell-based, P. falciparum Indochina, OD700, 3 h (AID 1156); conditions: higher = more signal, called active from +8 up or from −8 down
[16] = PSAC antagonists in infected red cells, primary screen, cell-based, P. falciparum Indochina, OD700, 18 h (AID 1157); conditions: P. falciparum Indochina infected erythrocytes, osmotic lysis OD700, 18 h; higher = more signal, called active from +8 up or from −8 down
[17] = modulators of S6 phosphorylation in cells, primary screen, cell-based, A549, cytoblot, luminescence, serum-stimulated (AID 1158); conditions: A549 phospho-S6 cytoblot, 5 h, higher = more signal;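 also: serum-stimulated A549 lung adenocarcinoma cells; signal is phosphorylated S6 detected by cytoblot immunostaining with HRP secondary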
[18] = target: NADPH oxidase 2 (Homo sapiens) (UniProt P04839); test: NOX2-dependent H2O2 signal modulators, primary screen, NOX inhibitor project, cell-based, HEK293-NOX2, PMA-stimulated, Amplex Red fluorescence (AID 1159); conditions: 45 min, higher = more signal, called active from +8 up or from −8 down; also: test concentration not given here
[19] = target: NADPH oxidase 4 (Homo sapiens) (UniProt Q9NPH5); test: NOX4-dependent H2O2 signal modulators, primary screen, NOX inhibitor project, cell-based, HEK293-NOX4, tetracycline-induced, Amplex Red fluorescence (AID 1160); conditions: 45 min, higher = more signal, called active from +8 up or from −8 down
[20] = target: NADPH oxidase 5 (Homo sapiens) (UniProt Q96PH1); test: NOX5-dependent H2O2 signal modulators, primary screen, NOX inhibitor project, cell-based, HEK293-NOX5, Amplex Red fluorescence (AID 1161); conditions: HEK293-NOX5, ionomycin, 45 min, higher = more signal
Sequence of NADPH oxidase 5 (Homo sapiens) (Q96PH1 whole entry, looked up): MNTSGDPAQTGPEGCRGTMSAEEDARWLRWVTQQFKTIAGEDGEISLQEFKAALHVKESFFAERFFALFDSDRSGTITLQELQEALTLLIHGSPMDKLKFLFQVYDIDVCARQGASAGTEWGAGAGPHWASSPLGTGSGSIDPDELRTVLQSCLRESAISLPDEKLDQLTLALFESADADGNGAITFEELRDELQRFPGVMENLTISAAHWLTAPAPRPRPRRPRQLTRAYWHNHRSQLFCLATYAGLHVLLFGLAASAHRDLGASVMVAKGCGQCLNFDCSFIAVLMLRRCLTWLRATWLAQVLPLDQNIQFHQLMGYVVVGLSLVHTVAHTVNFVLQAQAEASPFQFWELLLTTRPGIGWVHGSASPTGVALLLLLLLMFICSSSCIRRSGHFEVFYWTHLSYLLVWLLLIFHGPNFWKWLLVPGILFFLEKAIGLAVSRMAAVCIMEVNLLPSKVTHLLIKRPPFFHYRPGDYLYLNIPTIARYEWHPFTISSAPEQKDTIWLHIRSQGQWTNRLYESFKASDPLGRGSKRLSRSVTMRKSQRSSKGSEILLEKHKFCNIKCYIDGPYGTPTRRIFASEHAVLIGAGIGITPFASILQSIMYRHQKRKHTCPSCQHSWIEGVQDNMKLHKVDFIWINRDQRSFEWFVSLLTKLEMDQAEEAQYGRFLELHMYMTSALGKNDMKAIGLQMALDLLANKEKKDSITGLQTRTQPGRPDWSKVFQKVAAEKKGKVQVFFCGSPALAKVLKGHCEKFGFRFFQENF

Sequence of Streptavidin (Streptomyces avidinii) (P22629 whole entry, looked up): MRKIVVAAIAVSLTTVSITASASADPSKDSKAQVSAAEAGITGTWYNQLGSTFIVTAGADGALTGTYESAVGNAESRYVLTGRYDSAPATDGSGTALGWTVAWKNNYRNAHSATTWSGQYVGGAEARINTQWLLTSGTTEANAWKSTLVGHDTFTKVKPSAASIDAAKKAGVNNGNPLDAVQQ
Sequence of NADPH oxidase 4 (Homo sapiens) (Q9NPH5 whole entry, looked up): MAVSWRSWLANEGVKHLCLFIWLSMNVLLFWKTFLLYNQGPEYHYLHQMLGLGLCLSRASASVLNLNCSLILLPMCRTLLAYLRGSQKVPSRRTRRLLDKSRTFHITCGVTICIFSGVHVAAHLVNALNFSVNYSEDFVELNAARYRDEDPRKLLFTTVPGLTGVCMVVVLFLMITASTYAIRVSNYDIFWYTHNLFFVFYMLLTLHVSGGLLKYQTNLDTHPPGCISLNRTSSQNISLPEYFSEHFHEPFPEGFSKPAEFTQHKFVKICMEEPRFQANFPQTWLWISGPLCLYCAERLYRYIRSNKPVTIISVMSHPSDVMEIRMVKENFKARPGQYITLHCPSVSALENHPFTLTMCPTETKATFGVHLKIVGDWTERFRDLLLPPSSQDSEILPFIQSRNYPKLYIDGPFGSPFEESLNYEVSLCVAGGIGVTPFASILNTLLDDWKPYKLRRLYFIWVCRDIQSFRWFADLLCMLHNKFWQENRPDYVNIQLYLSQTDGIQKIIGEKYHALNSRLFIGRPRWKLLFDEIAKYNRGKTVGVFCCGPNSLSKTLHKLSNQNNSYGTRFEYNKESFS
Sequence of NADPH oxidase 2 (Homo sapiens) (P04839 whole entry, looked up): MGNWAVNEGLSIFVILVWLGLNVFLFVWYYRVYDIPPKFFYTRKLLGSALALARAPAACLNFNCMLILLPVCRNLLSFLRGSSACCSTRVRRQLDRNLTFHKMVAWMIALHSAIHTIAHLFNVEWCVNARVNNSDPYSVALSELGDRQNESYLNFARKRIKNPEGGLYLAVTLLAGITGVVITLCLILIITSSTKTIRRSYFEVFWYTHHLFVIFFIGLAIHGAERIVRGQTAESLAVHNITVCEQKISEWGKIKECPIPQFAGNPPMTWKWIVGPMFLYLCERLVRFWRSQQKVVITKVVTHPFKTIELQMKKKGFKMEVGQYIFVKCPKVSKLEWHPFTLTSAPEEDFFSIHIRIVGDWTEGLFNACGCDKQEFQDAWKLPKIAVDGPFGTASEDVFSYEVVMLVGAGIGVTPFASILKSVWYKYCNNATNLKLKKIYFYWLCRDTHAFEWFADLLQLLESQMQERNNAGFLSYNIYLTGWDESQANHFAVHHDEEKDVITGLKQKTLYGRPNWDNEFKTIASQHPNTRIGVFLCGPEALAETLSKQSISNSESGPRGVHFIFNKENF
Sequence of Torsin-1A (Homo sapiens) (O14656 whole entry, looked up): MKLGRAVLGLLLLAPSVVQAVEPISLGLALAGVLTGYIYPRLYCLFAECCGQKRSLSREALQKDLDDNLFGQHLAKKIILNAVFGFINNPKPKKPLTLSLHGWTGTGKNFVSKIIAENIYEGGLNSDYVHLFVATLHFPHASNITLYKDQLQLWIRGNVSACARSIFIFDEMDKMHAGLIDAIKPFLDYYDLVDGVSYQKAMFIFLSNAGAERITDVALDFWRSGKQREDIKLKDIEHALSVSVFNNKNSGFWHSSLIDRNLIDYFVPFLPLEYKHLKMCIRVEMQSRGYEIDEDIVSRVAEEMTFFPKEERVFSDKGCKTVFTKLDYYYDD

C=CCOC(=O)[C@@H]1[C@H]2C(=O)O[C@H](c3ccccc3)[C@H](c3ccccc3)N2[C@H](c2ccc(OCCOC(=O)[C@H]3C[C@H]4C(=O)N5CCC[C@H]5C(=O)N4[C@H]3c3ccc(O)cc3)cc2)[C@@]12C(=O)Nc1ccc(I)cc12
composite z-score [1]: 0.259
z-score [2]: -2.3 (inactive)
z-score [3]: -0.212 (inactive)
z-score [4]: 0.277 (inactive)
z-score [5]: -0.466 (inactive)
composite z-score [6]: -0.033
composite z-score [7]: -0.0775
composite z-score (Torsin-1A (Homo sapiens) [8]): 0.919
composite z-score (Torsin-1A (Homo sapiens) [9]): 0.98
composite z-score [10]: 2.15
z-score [11]: 0.371 (inactive)
composite z-score [12]: 0.19
z-score [13]: 1.37 (inactive)
z-score [14]: -0.552 (inactive)
z-score [15]: 0.777 (inactive)
z-score [16]: -1.37 (inactive)
z-score [17]: 0.718
z-score [18]: 0.986 (inactive)
z-score [19]: 1.1 (inactive)
z-score [20]: 1.36

COC(=O)C(CC#Cc1ccc2c(c1)[C@]1(C(=O)N2)[C@H](C(=O)Nc2nc3ccccc3s2)[C@H]2C(=O)O[C@H](c3ccccc3)[C@H](c3ccccc3)N2[C@@H]1c1ccccc1OCCO)C(=O)OC
composite z-score [1]: 0.573
z-score [2]: -5 (inactive)
z-score [3]: -0.438 (inactive)
z-score [4]: 0.389 (inactive)
z-score [5]: 0.372 (inactive)
composite z-score [6]: 0.679
composite z-score [7]: 0.12
composite z-score (Torsin-1A (Homo sapiens) [8]): 0.25
composite z-score (Torsin-1A (Homo sapiens) [9]): 0.733
composite z-score [10]: 1.03
z-score [11]: -0.839 (inactive)
composite z-score [12]: 0.284
z-score [13]: 4.9 (inactive)
z-score [14]: 2.16 (inactive)
z-score [15]: -0.174 (inactive)
z-score [16]: 1.69 (inactive)
z-score [17]: -0.333
z-score [18]: 1.28 (inactive)
z-score [19]: 0.252 (inactive)
z-score [20]: 0.774

COCCOC(=O)N1C(=O)[C@@]2(c3ccccc31)[C@H](c1ccc(O)cc1)N1[C@H](c3ccccc3)[C@H](c3ccccc3)OC(=O)[C@H]1[C@@H]2C(=O)Nc1nc2ccccc2s1
composite z-score [1]: 0.243
z-score [2]: -1.67 (inactive)
z-score [3]: 0.272 (inactive)
z-score [4]: -0.467 (inactive)
z-score [5]: 2.42 (inactive)
composite z-score [6]: 0.795
composite z-score [7]: 0.225
composite z-score (Torsin-1A (Homo sapiens) [8]): 0.514
composite z-score (Torsin-1A (Homo sapiens) [9]): 1.23
composite z-score [10]: 1.13
z-score [11]: 0.894 (inactive)
composite z-score [12]: 0.541
z-score [13]: 1.31 (inactive)
z-score [14]: 1.1 (inactive)
z-score [15]: 0.109 (inactive)
z-score [16]: 1.41 (inactive)
z-score [17]: 0.172
z-score [18]: 1.41 (inactive)
z-score [19]: 0.449 (inactive)
z-score [20]: 1.41

COCCOC(=O)N1C(=O)[C@@]2(c3cc(C#CCNC(N)=O)ccc31)[C@H](C(=O)Nc1nc3ccccc3s1)[C@H]1C(=O)O[C@H](c3ccccc3)[C@H](c3ccccc3)N1[C@@H]2c1ccc(OCCO)cc1
composite z-score [1]: 0.341
z-score [2]: 0.759 (inactive)
z-score [3]: -0.609 (inactive)
z-score [4]: -0.874 (inactive)
z-score [5]: -0.274 (inactive)
composite z-score [6]: 0.664
composite z-score [7]: 0.261
composite z-score (Torsin-1A (Homo sapiens) [8]): -0.0017
composite z-score (Torsin-1A (Homo sapiens) [9]): 0.452
composite z-score [10]: 0.969
z-score [11]: -0.537 (inactive)
composite z-score [12]: 0.729
z-score [13]: 2.48 (inactive)
z-score [14]: 1.23 (inactive)
z-score [15]: 0.0531 (inactive)
z-score [16]: 0.559 (inactive)
z-score [17]: -0.0692
z-score [18]: 1.42 (inactive)
z-score [19]: 1.19 (inactive)
z-score [20]: 1.4
